# Data taken from PubChem BioAssay (NCI).
# About 79,000 compounds went through this panel and 15% of them were active in at least one assay; those are over-represented in the sample as a whole. Active and inactive are the calls of the source. Rule as the data show it: active = growth inhibition above about 70%; inactive = the rest.
# Test: NCI Yeast Anticancer Drug Screen. Data for the rad50 strain (AID 155);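 also: 0% = growth of vehicle-only cultures of the same strain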
# Conditions: S. cerevisiae rad50 strain growth inhibition; at 50.0 µM; hits give high values
# Summary of the method: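 Relative growth inhibition (compound vs vehicle) was measured in yeast with a defined repair-gene alteration.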
row,SMILES,growth inhibition
1,CC(CCC(=O)O)(CCC(=O)O)[N+](=O)[O-],0.85% (inactive)
2,CC(c1ccc([N+](=O)[O-])cc1)n1cnc2c(N(CCO)CCO)ncnc21 (configuration not stated),6.3% (inactive)
3,C=CCC12CCC(=O)[C@@]1(C)CC=C(O)C2=O (some centres not stated),8.6% (inactive)
4,C=C(C)C1CCC2(C=O)CCC3(C)C(CCC4C5(C)CCC(O)C(C)(C)C5CCC43C)C12 (configuration not stated),25.9% (inactive)
5,Cc1cccc(Cl)c1NC1=NCCN1C(=O)CC(=O)c1ccccc1,54.1% (inactive)
6,CC(=O)NCCc1[nH]cnc1N=Nc1ccc(Br)cc1,0.95% (inactive)
7,CN(C)c1nc2ccc(Cl)cc2c(=O)[nH]1,6.25% (inactive)
8,C/C=C1\CN2CCc3c([nH]c4ccccc34)C2C=C1CCO (configuration not stated),-19.1% (inactive)
9,COc1ccccc1C(=O)C(CN(C)C)CN(C)C,-2.5% (inactive)
10,Cc1ccc(NC(=O)C(=O)C(C(=O)c2ccc3ccccc3c2)C2OC(=O)c3ccccc32)c(C)c1 (configuration not stated),45.6% (inactive)
11,COC(=O)c1ccc(CS(=O)(=O)c2ccccc2)cc1,2% (inactive)
12,NNS(=O)(=O)c1cccc(S(=O)(=O)NN)c1,-13.9% (inactive)
13,COc1ccc(/C=C/C(=O)C(C)(C)CN(C)CCN(C)C)cc1,-36% (inactive)
14,N#CC(C#N)=C(N)/C(C#N)=C/c1ccc(O)c(O)c1,-14.2% (inactive)
15,O=C(Cc1ccccc1)NNC(=O)Nc1ccccc1,4% (inactive)
16,CN(C)Cc1cc(C(=O)O)ccc1O,10.1% (inactive)
17,Cc1cc(C)c2ccc(NN=O)nc2n1,11.4% (inactive)
